{"source": "ChEMBL document CHEMBL1201862", "about": "“PubChem BioAssay data set” (2004)", "note": "In all, about 400,000 compounds went through this assay and about 2,100 (0.53%) were called active. About 14% were inconclusive and are not listed. No rule for the calls is given here. The sample as a whole holds a higher share of actives than the screen did."}
{"molecular_target": "Ataxin-2 (Homo sapiens) (UniProt Q99700)", "sequence (Q99700 whole entry)": "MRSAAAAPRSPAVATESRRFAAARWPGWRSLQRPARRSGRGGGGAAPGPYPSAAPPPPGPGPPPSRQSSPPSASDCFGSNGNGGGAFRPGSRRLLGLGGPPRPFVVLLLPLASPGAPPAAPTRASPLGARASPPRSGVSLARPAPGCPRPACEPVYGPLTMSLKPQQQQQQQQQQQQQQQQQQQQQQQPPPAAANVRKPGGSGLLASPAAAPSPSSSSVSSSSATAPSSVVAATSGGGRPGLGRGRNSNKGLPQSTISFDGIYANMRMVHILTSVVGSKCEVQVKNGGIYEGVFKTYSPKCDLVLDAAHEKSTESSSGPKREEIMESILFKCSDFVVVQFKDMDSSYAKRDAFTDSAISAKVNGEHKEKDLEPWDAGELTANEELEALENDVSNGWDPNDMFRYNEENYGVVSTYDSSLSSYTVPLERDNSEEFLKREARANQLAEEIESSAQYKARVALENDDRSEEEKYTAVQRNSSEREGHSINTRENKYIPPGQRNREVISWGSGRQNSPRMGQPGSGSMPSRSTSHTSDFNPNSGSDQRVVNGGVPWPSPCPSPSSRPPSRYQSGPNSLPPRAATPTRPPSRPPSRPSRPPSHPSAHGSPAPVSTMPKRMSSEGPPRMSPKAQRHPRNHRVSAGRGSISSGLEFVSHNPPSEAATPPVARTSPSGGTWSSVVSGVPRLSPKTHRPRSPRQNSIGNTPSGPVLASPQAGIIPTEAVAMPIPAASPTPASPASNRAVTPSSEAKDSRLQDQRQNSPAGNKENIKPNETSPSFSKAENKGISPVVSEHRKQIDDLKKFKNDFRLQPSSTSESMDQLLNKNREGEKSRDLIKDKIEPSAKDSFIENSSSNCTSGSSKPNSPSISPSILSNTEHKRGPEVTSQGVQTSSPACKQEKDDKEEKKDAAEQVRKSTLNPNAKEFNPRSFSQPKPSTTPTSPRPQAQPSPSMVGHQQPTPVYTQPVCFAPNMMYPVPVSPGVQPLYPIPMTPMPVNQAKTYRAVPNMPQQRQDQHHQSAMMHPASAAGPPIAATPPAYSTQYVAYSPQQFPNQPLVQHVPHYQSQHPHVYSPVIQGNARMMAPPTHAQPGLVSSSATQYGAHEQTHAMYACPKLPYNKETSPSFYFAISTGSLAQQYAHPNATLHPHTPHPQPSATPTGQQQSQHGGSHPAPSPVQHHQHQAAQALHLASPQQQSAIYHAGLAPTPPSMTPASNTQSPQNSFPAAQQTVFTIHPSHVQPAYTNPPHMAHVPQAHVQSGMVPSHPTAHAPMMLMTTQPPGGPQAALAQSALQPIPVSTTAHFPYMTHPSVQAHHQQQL", "experiment": "qHTS for Inhibitors of ATXN expression.", "assay_type": "functional"}
{"smiles": "CN1C2CCC1/C(=C/c1cccn1C)C(=O)/C2=C\\c1cccn1C", "Potency": "inactive"}
{"smiles": "CC[C@@H]1C(c2ccccc2)=NN(c2ccc(Br)cc2)[C@H]1C(=O)N1CCOC1=O", "Potency": "inactive"}
{"smiles": "O=[N+]([O-])c1ccc(-c2nc(Nc3cccc(O)c3)c3ccccc3n2)cc1", "Potency": "31.6 µM (active)"}
{"smiles": "NNC(=O)c1oc2ccccc2c1-n1cccc1", "Potency": "inactive"}
{"smiles": "COCc1cc(C)nc(SCC(=O)Nc2nc(C)cs2)c1C#N", "Potency": "inactive"}
{"smiles": "Cc1ccc(Nc2cc(C)nc3nc(Cc4ccc(Cl)cc4)nn23)cc1", "Potency": "22.4 µM (active)"}
{"smiles": "CCc1ccc(NC(=O)CCNS(=O)(=O)c2cccs2)cc1", "Potency": "inactive"}
{"smiles": "CCN1CCN(c2nc(NCCO)c3ccccc3n2)CC1", "Potency": "inactive"}
{"smiles": "Cc1ccc2nc3c(cc(C(=O)NCC4CCCO4)c(=N)n3CCCOC(C)C)c(=O)n2c1", "note": "(stereo not given)", "Potency": "inactive"}
{"smiles": "CCOc1ccc(C2=CC(c3cc(Br)ccc3F)n3ncnc3N2)cc1Cl", "note": "(stereo not given)", "Potency": "inactive"}
{"smiles": "CCOCCCn1/c(=N/C(=O)c2cccnc2)c(C(=O)OCC)cc2c(=O)n3ccccc3nc21", "Potency": "inactive"}
{"smiles": "O=C(Nc1nc2n(n1)C(c1ccccc1)C=C(c1ccc(Cl)cc1)N2)c1ccco1", "note": "(stereo not given)", "Potency": "inactive"}
{"smiles": "Nc1c(C(=O)Nc2ccc(Cl)cc2F)sc2nc(-c3cccs3)ccc12", "Potency": "inactive"}
{"smiles": "CN(c1ccccc1)S(=O)(=O)c1ccc(Cl)c(C(=O)Nc2nn[nH]n2)c1", "Potency": "inactive"}
{"smiles": "Cc1ccc(CS(=O)(=O)c2ncc(Cl)c(C(=O)Nc3nc4ccc(C)cc4s3)n2)cc1", "Potency": "22.4 µM (active)"}
{"smiles": "COc1ccc(-c2nc(CCl)cs2)cc1OC", "Potency": "inactive"}
{"smiles": "COc1ccc(-n2c(N)c(C(=O)NCC3CCCO3)c3nc4ccccc4nc32)c(OC)c1", "note": "(stereo not given)", "Potency": "inactive"}
{"smiles": "COc1ccc(OCC(O)CNCCOc2ccccc2OC)c(C(C)(C)C)c1", "note": "(stereo not given)", "Potency": "20 µM (active)"}
{"smiles": "CCCCNC(=O)COC(=O)c1c2c(nc3ccccc13)/C(=C\\c1cccs1)CC2", "Potency": "inactive"}
{"smiles": "CCC(C)[C@H](N)C(=O)NC[C@H]1CC[C@H](C(=O)N[C@@H](Cc2ccccc2)C(=O)O)CC1", "note": "(stereo not given in full)", "Potency": "inactive"}
{"smiles": "O=C(C[C@H]1C[C@H](C(=O)N2CCOCC2)[C@@]2(CCC3CCCC3)c3[nH]c4cc(-c5ccco5)ccc4c3CCN2C1=O)NCCN1CCOCC1", "Potency": "35.5 µM (active)"}
{"smiles": "COc1ccc(C2CC(c3cccc(Cl)c3)=NN2c2ccc(S(N)(=O)=O)cc2)cc1", "note": "(stereo not given)", "Potency": "inactive"}
{"smiles": "CC1CN(C(=O)COC(=O)c2ccc(NC(=O)CC#N)cc2)CC(C)O1", "note": "(stereo not given)", "Potency": "inactive"}
{"smiles": "CN(C)CCN/C=C1/C(=O)N(Cc2ccc3c(c2)OCO3)C(=O)c2ccccc21", "Potency": "inactive"}
{"smiles": "CCC(C)n1c(=N)c(C(=O)NC2CCCCC2)cc2c(=O)n3ccccc3nc21", "note": "(stereo not given)", "Potency": "inactive"}
{"smiles": "COC(C(=O)N/N=C(\\C)CC(=O)Nc1ccc(N(C)C)cc1)c1ccccc1", "note": "(stereo not given)", "Potency": "31.6 µM (active)"}
{"smiles": "Cc1ccc(-c2nc(C[S+]([O-])CC(=O)NCCN3CCCCCC3)c(C)o2)cc1", "note": "(stereo not given)", "Potency": "inactive"}
{"smiles": "CN(C)S(=O)(=O)c1cccc(NC(=O)CSc2cccc3cccnc23)c1", "Potency": "39.8 µM (active)"}
{"smiles": "CC(=O)Oc1ccc2c(c1)O/C(=C\\c1ccncc1)C2=O", "Potency": "inactive"}
{"smiles": "Cc1cc(C)c(C(=O)CSc2nc(C)cc(C)c2C(N)=O)c(C)c1", "Potency": "inactive"}
{"smiles": "Cc1ccc(/C=C2\\SC(=S)N(CCC(=O)NNC(=O)c3ccncc3)C2=O)cc1", "Potency": "inactive"}
{"smiles": "CN1CCCN(C(=O)/C=C/c2ccc(Cl)cc2Cl)CC1", "Potency": "inactive"}
{"smiles": "CC(=O)Nc1ccc(C(=O)Nc2ccncc2)cc1", "Potency": "inactive"}
{"smiles": "CCS(=O)(=O)Nc1cc2c3c(c1)CCC(=O)N3CCC2", "Potency": "inactive"}
{"smiles": "Cc1cc(C)c(S(=O)(=O)NCc2ccc3c(c2)OCO3)c(C)c1", "Potency": "inactive"}
{"smiles": "Cc1ccc(NC(=O)C2CCC(C(C)(C)C)CC2)cc1S(=O)(=O)N1CCOCC1", "note": "(stereo not given)", "Potency": "31.6 µM (active)"}
{"smiles": "COc1cccc2sc(N(CCCN(C)C)C(=O)C(c3ccccc3)c3ccccc3)nc12", "Potency": "39.8 µM (active)"}
{"smiles": "CC(Oc1ccccc1F)c1nnc(SCC(=O)N(c2ccccc2)C2CCS(=O)(=O)C2)o1", "note": "(stereo not given)", "Potency": "inactive"}
{"smiles": "COc1ccc(C(=O)Nc2cccc(/C=C/c3nc(O)c4ccccc4n3)c2)cc1", "Potency": "25.1 µM (active)"}
{"smiles": "CCOc1ccc(NC(=O)COC(=O)CNC(=O)c2ccc(-c3ccccc3)cc2)cc1", "Potency": "inactive"}
{"smiles": "N#C/C(=C(/O)COC(=O)CCCNC(=O)c1ccc(Cl)cc1)c1nc2ccccc2[nH]1", "Potency": "25.1 µM (active)"}
{"smiles": "O=C(Nc1ccc(N2CCOCC2)c(S(=O)(=O)Nc2cc(Cl)ccc2Cl)c1)c1cccnc1", "Potency": "inactive"}
{"smiles": "COc1ccccc1Cc1c(-c2ccc(OC)c(OC)c2)nc2c3ccccc3ccn12", "Potency": "39.8 µM (active)"}
{"smiles": "C#Cc1ccc(CN2CCC(Oc3cc(C(=O)NC4CC4)ccc3OC)CC2)cc1", "Potency": "inactive"}
{"smiles": "O=C(O)/C=C/C(=O)NNc1ccc([N+](=O)[O-])cc1", "Potency": "13.4 µM (active)"}
{"smiles": "C=Cc1ccc(Cn2c(C(=O)O)c(CNC3CCCC3)c3ccc(C)cc32)cc1", "Potency": "44.7 µM (active)"}
{"smiles": "Cc1cc2cc3c(=O)[nH]c(=O)nc-3n(CC(O)C(O)C(O)CO)c2cc1C", "note": "(stereo not given)", "Potency": "inactive"}
{"smiles": "C=CCC[C@@H](Cc1ccc(F)cc1)C(=O)OC[C@H](Cc1c[nH]c2ccccc12)NC(=O)[C@@H](CC=C)CC(=O)NCCO", "Potency": "39.8 µM (active)"}
{"smiles": "CCN(CC)CCn1c(C)nc2c(sc3nc4c(cc32)COC(C)(C)C4)c1=O", "Potency": "inactive"}
{"smiles": "Cc1cccc(CNC(=O)CCCn2nc(C)c3c(C)n(-c4ccccc4)nc3c2=O)c1", "Potency": "inactive"}
